Mito fusion act: mitochondrial division inhibition or fusion activation. S. cerevisiae fusion-defective mutant growth rescue, CellTiterGlo 48 h. actives 0.23% (n = 320,000). Potency, µM (series often up to 46.1 µM), hits mostly activators; further: nearly all actives have a fitted effect of over 45% in size
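Read-out: ATP-based luminescence (CellTiterGlo, 10 min ambient) reporting growth of fusion-defective ts yeast after 48 hours at 37C on glycerol/ethanol YPEG medium in the presence of compound.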
AT treatment: potential ataxia-telangiectasia treatment | F2112 A-T fibroblasts, KAP-1 phosphorylation AlphaLISA; neocarzinostatin DNA damage 30 min before lysis | Potency, µM (top dose mostly 57.5 µM), actives largely listed as activators | actives 0.19% (n = 320,000); further: nearly all actives have a fitted effect of over 45% in size
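hTERT-immortalized A-T patient fibroblasts (F2112), 500 cells/well in OPTI-MEM, 1% FBS, got compounds for 60 min, then NCS for 30 min at 37C. Lysates were then assayed for phospho-KAP-1 by AlphaLISA (anti-pKAP1 donor, anti-KAP1 acceptor beads), 6 hr at 25C.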
MCF10A rerep: inducers of DNA re-replication in MCF 10A breast cells; MCF 10A DNA re-replication, Hoechst nuclear intensity, 48 h; Potency, µM (highest dose often 46.1 µM), hits mostly activators; actives 2.9% (n = 350,000); AID 624296; further: nearly all actives have a fitted effect of over 50% in size
Integrin act MD: activates integrin-mediated alleviation for muscular dystrophy. alpha7betagal myoblasts, beta-gal FDG fluorescence, 48 h. Potency, µM (top dose mostly 38.3 µM), actives largely listed as activators. actives 0.064% (n = 350,000). AID 624291; further: nearly all actives have a fitted effect of over 60% in size
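Alpha7betagal+/- myoblasts (passage 13) were plated 16-24 hr, then exposed to compounds (1:260 dilution of DMSO stock) for 48 hours at 37C. After MPER lysis, β-galactosidase reporter activity was read as FDG fluorescence (ex 480/em 540) after 30 minutes.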
SW480 rerep: induces DNA re-replication in SW480 colon adenocarcinoma cells. SW480 DNA re-replication, Hoechst DNA content imaging, 48 h. Potency, µM (highest dose often 46.1 µM), most hits filed as activators. actives 1.8% (n = 340,000); further: nearly all actives have a fitted effect of over 55% in size
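Image-based read-out: total Hoechst fluorescence of nuclei (405 nm excitation, 500-530 nm emission), with hits raising the fraction of high-intensity nuclei. SW480 colon cells incubated 48 hr with compounds at 37 C.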
Of the large screens only hits and unclear results are named; the others gave an inactive call. Most compounds without a hit are left out; they make up all but 4.2% or so of the library. The call rests on the fitted dose curve; in most records, active means well fitted activation curve with a large enough effect; inconclusive means small, poorly fitted or top-dose-only effect; inactive means no such curve, though single readings can be large or run the other way.

N#Cc1c(-c2ccccc2)c(C#N)c2nc3ccccc3n2c1N	none
COc1ccc(C(=O)c2ccc(OC)cc2OC)cc1	MCF10A rerep 16.4µM, SW480 rerep inconclusive
O=C(NCc1ccc(Cl)cc1)C1=Cc2cc(Cl)ccc2OC1	none
O=C(O)c1ccc(-c2nc(-c3ccccc3)c(-c3cccs3)[nH]2)cc1	none
CCCNC1=C(N(C(C)=O)c2cccc(F)c2)C(=O)c2ccccc2C1=O	MCF10A rerep 0.73µM, SW480 rerep 5.8µM
CCOc1ccc(C2C(C(=O)OC)=CN(C(C)c3ccccc3)C=C2C(=O)OC)cc1 (stereo not drawn)	AT treatment inconclusive, MCF10A rerep 16µM, SW480 rerep inconclusive
CN1CCN(c2ccc(NC(=O)COc3ccccc3[N+](=O)[O-])cc2)CC1	none
CC(C)Oc1ccc(C(=O)/C(=C\c2cccs2)c2nc3ccccc3o2)cc1	Mito fusion act 10µM
Cc1ccc(S(=O)(=O)c2c(C)nn(C(C)(C)C)c2OC(=O)c2cccs2)cc1	MCF10A rerep 18.4µM
Cc1ccc(SCC(=O)c2ccc(CC(=O)O)s2)cc1	none
CCN(C[C@H]1N[C@@](Cc2ccccc2)(C(=O)OC)[C@H]2C(=O)N(C)C(=O)[C@@H]12)C(=O)c1ccc(F)cc1	MCF10A rerep 0.82µM (no result: Mito fusion act)
O=C(O)COCCN1CCN([C@@H](c2ccccc2)c2ccc(Cl)cc2)CC1	none (no result: Mito fusion act, AT treatment, Integrin act MD)
O=C(CCNC(=O)c1ccc([N+](=O)[O-])cc1)Nc1ccc(S(=O)(=O)N2CCOCC2)cc1	none
Cc1nc2c(C)cccn2c1/C(O)=C1\C(=O)C(=O)N(CCN(C)C)C1c1ccco1 (stereo not drawn)	none
CC(C)NC(=O)CN1CCN(C(=O)CCl)CC1	Integrin act MD 7.08µM
Cc1ccnc(NC(=O)CCCOc2cc(=O)n(C)c3ccccc23)c1	MCF10A rerep 15µM, SW480 rerep 7.3µM
COc1ccccc1/C=C/c1nc(C#N)c(N(C)C)o1	AT treatment inconclusive, MCF10A rerep 23µM, SW480 rerep inconclusive
N#CC(CCc1ccc([N+](=O)[O-])cc1)(CCc1ccc([N+](=O)[O-])cc1)C(N)=O	MCF10A rerep inconclusive (no result: Mito fusion act, AT treatment)
CC(=O)OCC1OC(OCc2cn(C[C@H]3CC[C@H](Cn4cc(COC5OC(COC(C)=O)C(OC(C)=O)C(OC(C)=O)C5OC(C)=O)nn4)O3)nn2)C(OC(C)=O)C(OC(C)=O)C1OC(C)=O (stereo partly drawn)	none
CC(C)c1ccc(/C=C(\c2nc3ccccc3[nH]2)S(=O)(=O)c2ccccc2)cc1	Mito fusion act inconclusive, MCF10A rerep 2.6µM, SW480 rerep 12µM
COc1ccc(CC(=O)NCc2ccc(-n3cccc3)cc2)cc1OC	MCF10A rerep 5.8µM, SW480 rerep 5.2µM
COC(=O)c1ccc(COc2ccccc2/C=C(\C#N)C(=O)Nc2ccc(C)cc2)cc1	MCF10A rerep inconclusive
Cc1ccccc1Oc1ccc2c(c1)[C@@H]1C[C@H](N(C)C(=O)c3ccc(C#N)cc3)[C@H]([C@H](C)O)C(=O)N1CC2	none (no result: Mito fusion act, AT treatment)
CCN1CCN(c2ncc3c(n2)CC(c2cc(OC)c(OC)c(OC)c2)CC3=O)CC1 (stereo not drawn)	MCF10A rerep 21µM, SW480 rerep 4.1µM
O=C1C2C3C=CC(CNS(=O)(=O)c4ccccc4[N+](=O)[O-])(O3)C2C(=O)N1c1ccccc1 (stereo not drawn)	MCF10A rerep 21µM, SW480 rerep inconclusive
COc1ccc(OC(C)C(=O)N(C)Cc2nc(-c3ccc(OC)cc3)no2)cc1 (stereo not drawn)	none
Cn1cnc([N+](=O)[O-])c1Sc1nc2ccccc2[nH]1	AT treatment inconclusive, MCF10A rerep inconclusive
Cc1cc(C)c(S(=O)(=O)NCC23C=CC(O2)C2C(=O)N(c4ccccc4)C(=O)C23)c(C)c1 (stereo not drawn)	MCF10A rerep inconclusive, SW480 rerep inconclusive
Cc1ccccc1CN(C)CC(=O)Nc1ccccc1-c1ccccc1	MCF10A rerep 15µM
Cc1ccc(NC(=O)C[n+]2ccccc2)cc1C	none

High-throughput results from PubChem BioAssay.
